This passage reports composite z-score and z-score results from PubChem BioAssay.

Molecules are shown by their SMILES. The source made the active and inactive calls. Unless noted, no rule for the calls is given here.

The subject of assay [1] is Wnt5a (protein binding on small-molecule microarray). As to the kind of experiment: Wnt5a binders on small-molecule microarray, primary screen, biophysical, 635/667 nm fluorescence (AID 1142).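 Also: fluorescence read at 667 nm with signal to noise per printed feature.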 The following applies: 635 nm fluorescence, higher = more signal.
Assay [2] is described as follows: cell viability in Huh7 cells, primary screen, cytotoxicity control for HCV replication inhibitor project, CellTiter-Glo luminescence, basal, 48 h (AID 1143).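 Also: Huh7 hepatoma cells carrying a hepatitis C replication reporter with no stimulus; test concentration not given here.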 Particulars: Huh7 HCV replicon, higher = more signal, called active from +8 up or from −8 down. (In general: Cellular ATP, detected with luciferase, serves as a proxy for viable cell number.)
A short description of assay [3]: P. aeruginosa biofilm formation inhibitors, primary screen, PAO1 strain, BacTiter-Glo luminescence, LB-PBS (AID 1144). The following applies: 12 h, higher = more signal.
A short description of assay [4]: CREB reporter modulators without forskolin, primary screen, cell-based, PC12, CRE-LacZ reporter, unstimulated (AID 1145). The following applies: no forskolin, luminescence, 4.5 h, higher = more signal, called active from +8 up or from −8 down.
A short description of assay [5]: CREB reporter modulators under forskolin, primary screen, cell-based, PC12, CRE-LacZ reporter, forskolin-stimulated (AID 1146).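 Also: PC12 cells with 6xCRE LacZ reporter stimulated by forskolin 10 µM; beta-galactosidase reporter signal reflecting CREB driven transcription.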 The following applies: luminescence, 4.5 h, higher = more signal, called active from +8 up or from −8 down.
Assay [6] deals with Streptavidin (Streptomyces avidinii) (UniProt P22629). Description: streptavidin binders on small-molecule microarray, primary screen, artefact control for SMM compound annotation, biophysical, 635/667 nm fluorescence (AID 1147).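 Also: signal reflects streptavidin binding to arrayed compounds as a control protein.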 The following applies: streptavidin binding, higher = more signal.
The nature of assay [7]: small-molecule binders of probe aInhba, primary screen, biochemical, small-molecule microarray, 635/667 nm fluorescence (AID 1148).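 Also: score merges 667nm spot fluorescence with signal-to-noise for antibody binding to printed compounds.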 The following applies: higher = more signal.
Assay [8] has as its target Torsin-1A (Homo sapiens) (UniProt O14656). Description: torsin A binders from cell lysate, primary screen, small-molecule microarray, wild-type, 635/667 nm (AID 1149). The following applies: COS7 hTOR1A-WT lysate, 635 nm fluorescence, higher = more signal.
For assay [9] the target is unchanged. Description: small-molecule binders of mutant TOR1A in lysate, primary screen, cell lysate, small-molecule microarray, COS7 lysate, 635/667 nm fluorescence (AID 1150).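 Also: score pools 667 nm emission and signal to noise measuring lysate protein binding.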 Particulars: COS7 hTOR1A mutant lysate, 635 nm fluorescence, higher = more signal.
The subject of assay [10] is Sonic hedgehog protein (Shh). As to the kind of experiment: small-molecule binders of Shh protein, primary screen, biochemical, small-molecule microarray, 635/667 nm fluorescence (AID 1151).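 Also: Shh protein binding to compounds spotted on small-molecule microarray slides; score combines spot fluorescence intensity with signal-to-noise across triplicate slides.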 Particulars: small-molecule microarray binding, 635 nm fluorescence; higher = more signal.

Chain of Streptavidin (Streptomyces avidinii) (P22629 whole entry, looked up): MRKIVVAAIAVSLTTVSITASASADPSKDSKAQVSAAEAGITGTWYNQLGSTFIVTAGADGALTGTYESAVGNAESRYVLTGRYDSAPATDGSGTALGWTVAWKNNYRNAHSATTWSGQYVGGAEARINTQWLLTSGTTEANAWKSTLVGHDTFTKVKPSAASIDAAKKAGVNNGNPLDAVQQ
Chain of Torsin-1A (Homo sapiens) (O14656 whole entry, looked up): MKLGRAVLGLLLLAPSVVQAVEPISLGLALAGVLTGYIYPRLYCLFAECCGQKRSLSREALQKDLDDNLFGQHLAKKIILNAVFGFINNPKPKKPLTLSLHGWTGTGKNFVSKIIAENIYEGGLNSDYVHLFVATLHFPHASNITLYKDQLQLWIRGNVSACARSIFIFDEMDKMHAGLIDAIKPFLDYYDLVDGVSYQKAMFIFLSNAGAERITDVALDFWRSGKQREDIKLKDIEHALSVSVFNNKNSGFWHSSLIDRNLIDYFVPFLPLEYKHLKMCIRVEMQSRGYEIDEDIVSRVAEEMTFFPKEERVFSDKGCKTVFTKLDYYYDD

Consider `CN(C)CCCNC(=O)[C@@]1(C)c2ccccc2C(=O)N(Cc2cc(C(F)(F)F)cc(C(F)(F)F)c2)[C@H]1c1ccc(CO)cc1`, for which the composite z-score is -0.284 in assay [1]; -0.95 in [6]; 0.0275 in [7]; -0.639 in assay [8]; -0.774 in assay [9]; -0.584 in assay [10]. The z-score is -4.27 (inactive) in assay [2], -0.391 (inactive) in assay [3], 0.234 (inactive) in [4] and -0.227 (inactive) in [5].
Take `CC(C)C(=C=CC[C@H](O)c1ccc(OCCO)cc1)C[C@H](O)c1cc(Cl)cc(Cl)c1O`: the composite z-score turned out to be 0.0991 in assay [1]; 0.122 in assay [6]; 0.153 in assay [7]; 0.895 in [8]; 0.656 in assay [9]; 1.71 in assay [10]. For the same molecule, the z-score is -3.24 (inactive) in assay [2], 0.0919 (inactive) in assay [3], 7.76 (inactive) in [4] and -0.457 (inactive) in assay [5].
Turning to `CCCCN1CC=CC23O[C@@H]4C=CCOC(=O)[C@@H]4[C@H]2C(=O)N(CCCO)[C@@H]3C1=O` (stereo not given in full), the composite z-score in assay [1] is -0.133; in assay [6], -0.808; in assay [7] it was -0.23; in assay [8], 0.222; in assay [9], -0.107; in [10], -0.512. The z-score in assay [2] was -1.98 (inactive); in assay [3] it was -0.766 (inactive); in assay [4], -0.757 (inactive); in [5] it was 1.47 (inactive).
In the case of `CN(C)CCCCNC(=O)[C@H]1C[C@H]2C(=O)N[C@@H](CCCCN(C)C)C(=O)N2[C@H]1c1cccc(OCCO)c1`, the composite z-score in assay [1] is 0.83; in [6], 0.329; in [7], -0.305; in assay [8], 0.68; in assay [9] it was 0.86; in assay [10], 2.08. The z-score in [2] was 0.441 (inactive); in assay [3] it was 0.251 (inactive); in [4], -1.07 (inactive); in assay [5], -0.535 (inactive).
Take `CC(=O)n1cc(C(O)C2C=CC3C(=O)N(c4ccccc4)C(=O)C3N2Nc2ccccc2)c2ccccc21` (stereo not given): the composite z-score stood at 0.689 in [1]; 0.862 in assay [6]; 0.426 in [7]; 0.14 in assay [8]; 1.08 in assay [9]; 0.497 in assay [10]. Also, the z-score in [2] was -3.34 (inactive); in assay [3], -0.504 (inactive); in [4] it was 0.436 (inactive); in [5], -0.507 (inactive).
On to `CO[C@H]1O[C@H](CO)[C@@H](OC(=O)Nc2ccccc2-c2ccccc2)[C@H](OC(=O)Nc2ccc3c(c2)OCO3)[C@@H]1OC(=O)Nc1ccc2c(c1)OCO2`, for which the composite z-score came out at 0.25 in assay [1]; 0.282 in assay [6]; 0.361 in assay [7]; 0.388 in [8]; 1.41 in [9]; 0.91 in assay [10]. Also, the z-score is -2.72 (inactive) in [2], 0.233 (inactive) in assay [3], 0.792 (inactive) in [4] and -1.52 (inactive) in assay [5].
Turning to `COCC(=C=CC[C@H](O)c1ccc(OCCO)cc1)C[C@H](O)COCc1ccccc1`, the composite z-score in assay [1] is 0.122; in assay [6], 0.249; in assay [7], -0.0736; in assay [8], 0.908; in [9] it was 0.719; in [10], 1.55. Further, the z-score is -1.66 (inactive) in [2], -0.54 (inactive) in assay [3], 0.611 (inactive) in [4] and -0.724 (inactive) in assay [5].
On to `C=CC[C@@]12N=C(c3ccc(OCCCO)cc3)O[C@@H]1c1ccccc1N(CCS(=O)(=O)c1ccccc1)C2=O`, for which the composite z-score was determined as 0.518 in assay [1]; 1.41 in assay [6]; 0.136 in assay [7]; 0.558 in assay [8]; 0.264 in assay [9]; 1.62 in [10]. In addition, the z-score in assay [2] was -3.23 (inactive); in assay [3], -0.196 (inactive); in [4], -0.744 (inactive); in [5], -2.22 (inactive).
With `CCOC(=O)C[C@H]1[C@H](OC(=O)c2ccc(-c3ccccc3)cc2)[C@@H](NC(=O)c2ccc3ccccc3n2)c2cc(OCCCO)ccc2N1C(=O)c1ccccc1`, the composite z-score in assay [1] is 0.111; in [6] it was 0.968; in assay [7], 0.109; in [8] it was 0.448; in assay [9] it was 0.397; in [10], 0.861. In addition, the z-score in assay [2] was -0.727 (inactive); in [3], 0.306 (inactive); in assay [4] it was -0.477 (inactive); in assay [5], -0.169 (inactive).
As to `[N-]=[N+]=Nc1ccccc1[C@H]1OC(c2ccc(OCCCO)cc2)=N[C@@]1(CCS(=O)(=O)c1ccccc1)C(=O)N1CCCCC1`, the composite z-score was 0.375 in [1]; 1.89 in assay [6]; 0.153 in assay [7]; 0.456 in assay [8]; 1.01 in [9]; -0.678 in assay [10]. Moreover, the z-score in [2] is -4.28 (inactive); in [3] it was -1.21 (inactive); in assay [4], 0.47 (inactive); in [5] it was -0.993 (inactive).
Turning to `[N-]=[N+]=NCc1ccccc1C[C@@]1(C(=O)N2CCCCC2)N=C(c2ccc(OCCCO)cc2)O[C@@H]1c1ccccc1N=[N+]=[N-]`, the composite z-score in [1] is -0.269; in assay [6], 0.75; in [7], -0.209; in assay [8], 0.704; in assay [9], 0.826; in [10], 0.0369. The z-score in [2] is -3.28 (inactive); in assay [3], 1.48 (inactive); in [4] it was 0.596 (inactive); in [5], -1.16 (inactive).
For `O=C1NC(=O)C2C1C=CC(C(O)c1c(F)cccc1Cl)N2Nc1ccccn1` (stereo not given), the composite z-score in assay [1] is 0.233; in [6], -0.201; in assay [7], -0.0195; in assay [8] it was 0.355; in [9], 0.222; in [10], -0.0146. The z-score in assay [2] is 0.63 (inactive); in [3], 0.475 (inactive); in assay [4], 0.0535 (inactive); in assay [5], 0.204 (inactive).
`COc1ccc(C#Cc2ccc3c(c2)[C@]2(C(=O)N3)[C@H](C(=O)N3CCc4cc(OC)c(OC)cc4C3)[C@H]3C(=O)O[C@H](c4ccccc4)[C@H](c4ccccc4)N3[C@@H]2c2ccc(O)cc2)cc1`: the composite z-score in [1] was 0.219; in assay [6], 1.04; in assay [7] it was -0.121; in assay [8] it was 1.03; in [9] it was 0.199; in assay [10], 0.466. The z-score is -0.59 (inactive) in [2], -1.01 (inactive) in assay [3], -0.141 (inactive) in assay [4] and -1.02 (inactive) in assay [5].
With `O=C1OCC=C[C@H]2OC34C=CCN(Cn5nnc6ccccc65)C(=O)[C@H]3N(CCCCCCO)C(=O)[C@@H]4[C@@H]12` (stereo not given in full), the composite z-score is -0.277 in assay [1]; -0.701 in assay [6]; 0.111 in assay [7]; -0.494 in assay [8]; -0.416 in assay [9]; -0.104 in assay [10]. Besides, the z-score in assay [2] is 0.205 (inactive); in assay [3], 1.16 (inactive); in assay [4] it was 0.0484 (inactive); in assay [5] it was -0.116 (inactive).
